ATXN viability – viability counter-screen for ATXN expression inhibitors | S2 cells (HEK-293 line with an ATXN2-luciferase reporter) viability, CellTiter-Fluor protease fluorescence, 24 h | 0.49% of 400,000 active | Potency, µM (doses to about 56.7 µM), most hits filed as cytotoxic | AID 651635; note: potency is the fitted concentration of half-maximal effect; nearly all actives have a fitted effect of over 40% in size
TGFb SMAD3 inh – inhibitors of TGF-b signaling | HepG2 CAGA-GFP TGF-b/SMAD3 reporter, GFP fluorescence, 18 h; TGF-beta stimulated, 500 pg/mL final | Potency, µM (highest dose often 46.1 µM), for the others: at the top dose activity, negative = inhibition, actives largely listed as inhibitors | 1.2% of 410,000 active; note: potency is the fitted concentration of half-maximal effect; % is set by controls: 0 for no effect and ±100 for the full control effect; nearly all actives have a fitted effect of over 65% in size
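Read-out: total well GFP (ex488/em500-530) summed from mean per-cell fluorescence. Cells: HEPG2 CAGA-GFP, 1% FBS DMEM, 18 h at 37 degrees C with 500 pg/mL final TGF-beta. Unstimulated wells served as the full-inhibition control; stimulated DMSO wells = 0%.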
DRD3 agonist – activates the human D3 dopamine receptor; D3R DiscoveRx beta-arrestin cells, luminescence, 90 min; max activation, %; P35462; 0.58% of 410,000 active; in the data active = max activation above about 30%; note: 0% is about no effect
Target sequence (P35462 whole entry, looked up): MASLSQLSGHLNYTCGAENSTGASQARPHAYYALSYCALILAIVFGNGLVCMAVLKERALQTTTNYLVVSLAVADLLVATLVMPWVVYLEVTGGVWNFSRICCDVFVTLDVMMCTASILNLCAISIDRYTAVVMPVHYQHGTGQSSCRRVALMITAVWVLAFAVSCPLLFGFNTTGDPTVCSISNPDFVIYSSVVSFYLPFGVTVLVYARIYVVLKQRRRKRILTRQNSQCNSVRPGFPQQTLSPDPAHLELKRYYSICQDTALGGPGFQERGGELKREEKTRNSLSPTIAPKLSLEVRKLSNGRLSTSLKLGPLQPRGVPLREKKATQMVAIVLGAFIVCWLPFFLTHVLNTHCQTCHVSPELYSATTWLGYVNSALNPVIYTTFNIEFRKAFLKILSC
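Agonist mode: compounds and dopamine controls were applied to plated cells for 90 min at 37 degrees C after an overnight attachment at 1500 cells/well. Luminescent read-out followed 30 - 60 minutes at room temperature with DiscoveRx detection reagent.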
HepG2 viability – counter-screen for TGF-b inhibitors: cytotoxicity in HepG2 cells; HepG2 CAGA-GFP viability, ATP luminescence, 18 h; Potency, µM (top dose mostly 46.1 µM), without a hit: at the top dose activity change, negative = cytotoxicity, hits mostly cytotoxic; 0.76% of 410,000 active; note: potency is the fitted concentration of half-maximal effect
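CellTiter-Glo luminescence gave cytotoxicity after 18 hours at 37 degrees C. The cells were HepG2 CAGA-GFP in 1% FBS DMEM, stimulated with 500 pg/mL TGF-beta after compound addition. %Activity was normalised to no-cell wells (complete cell-killing) and DMSO (no toxicity), and curves were fitted and classified.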
ATXN2 expr inh – reduces ATXN2 reporter expression in HEK-293 cells. 0.72% of 360,000 active. HEK-293 ATXN2-luciferase reporter, luminescence, 24 h. Potency, µM (series often up to 57 µM), inactives show at the highest dose activity change, negative = inhibition, hits mostly inhibitors; note: potency is the fitted concentration of half-maximal effect; % is set by controls: 0 for no effect and ±100 for the full control effect; nearly all actives have a fitted effect of over 55% in size
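qHTS (up to 57 uM final) was run with 24 h compound exposure of reporter cells at 37 °C. Each well was multiplexed: SteadyGlo luminescence measured ATXN2-luciferase expression after a fluorogenic Gly-Phe-AFC viability readout (25 uM final).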
DRD3 antagonist – blocks the human D3 dopamine receptor. max response, negative = inhibition, %. AID 652054. 2.5% of 360,000 active. D3R cells, DiscoveRx beta-arrestin luminescence, antagonist mode; hits give low values. P35462; in the data active = max response below about -50%; inconclusive = no clear call, values can overlap the other calls; note: % is set by controls: 0 for no effect and ±100 for the full control effect
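Cells plated overnight at 1500 cells/well, then exposed to library compounds with dopamine controls for 90 minutes at 37 degrees C. DiscoveRx reagent added for 30–60 minutes at room temperature; luminescence read, quantitative HTS format.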
Active calls of the source: *; i = inactive; ? = inconclusive; nt = no result shown; [ ] = dose if it differs, or a comment. The list is not random: actives were taken first. Their share in the collection is about 4.8%. Unless noted, calls come from the whole dose curve; as a rule, active = well fitted curve in the direction sought with a large enough effect; inconclusive = small, poorly fitted or top-dose-only effect, or another doubt; inactive = no such curve, though single readings can be large; an effect the other way counts as inactive or inconclusive.

SMILES	ATXN viability	TGFb SMAD3 inh	DRD3 agonist	HepG2 viability	ATXN2 expr inh	DRD3 antagonist
O=C(CSc1ccccc1Cl)c1ccco1	i	?	3.4	-25.2%	3.2%	-9.8
CCOc1ccccc1C(=O)NCCCN1CCN(CCCNC(=O)c2ccccc2OCC)CC1	nt	5.1%	-2.9	-22.6%	nt	-53.4*
CCOc1ccc(C(=O)NC2CCN(S(C)(=O)=O)CC2)cc1	i	0.0%	-0.2	-3.2%	20.8%	20.9
CCc1nnc(NC(=O)c2cccc(S(=O)(=O)N3CC(c4ccccc4)CC3=O)c2)s1 (stereo unspecified)	i	?	4.2	-50.1%	0.9%	9.6
c1ccc(CN2CCC(N3CCN(Cc4ccc5c(c4)OCO5)CC3)CC2)cc1	i	-6.1%	-10.2	4.2%	-2.6%	-11.0
COc1ccc(CN2C(=O)C(C)Nc3ncnc(N4CCN(c5ccccc5)CC4)c32)cc1 (stereo unspecified)	i	-4.9%	-44.9	-11.6%	-1.9%	-69.9*
Clc1ccc(CSc2nnc(-c3c[nH]c4ccccc34)o2)cc1	i	15.8µM*	-2.9	-68.9%	-25.4%	-13.7
Clc1ccc(Cn2cc(/C=N/n3cnnc3)c3ccccc32)c(Cl)c1	i	?	0.2	-4.8%	-13.2%	2.9
COc1ccc(-n2c(C)cc(/C=N/Nc3nnc(C)n3N)c2C)cc1	?	3.55µM*	-12.0	5.01µM*	-13.0%	-12.7
O=C(O)CNC(=O)c1ccc(OC(F)F)cc1	i	-0.8%	8.9	-1.6%	0.5%	?
CC1(Cc2cccc(F)c2)C(=O)Nc2ccc(OC(F)(F)F)cc21 (stereo unspecified)	?	?	7.4	-67.3%	?	19.6
CCN(C(=O)c1c(C)oc2ncnc(N3CCCCC3)c12)c1cc(C)ccc1C	i	-25.5%	3.4	-6.7%	14.2%	nt
COc1ccc(Cl)cc1C(=O)NCCN(C)C	i	-5.4%	-4.2	-15.8%	-6.3%	-71.8*
COc1ccc(-n2c(CCc3ccccc3)nnc2SCC(=O)NCc2ccccc2)cc1	i	-4.3%	-0.9	-22.4%	-0.3%	0.3
COc1cc2c(NC3CCN(C)CC3)nc(N3CCCN(C)CC3)nc2cc1OCC1CCCCN1 (stereo unspecified)	nt	11.2µM*	nt	-11.3%	nt	nt
CC(=O)n1c(-c2ccccc2)c(CO)c2ccccc21	i	-0.8%	16.7	1.3%	2.2%	27.6
CCN(CC)C(=O)[C@H]1C[C@H](CC(=O)NCc2ccc(OC)c(OC)c2)C(=O)N2CCc3c([nH]c4cc(-c5ccco5)ccc34)[C@]12C	?	12.6µM*	11.4	-56.5%	?	15.0
COc1ccc(C(=O)Nc2ccc(-c3n[nH]c(=S)o3)cc2)cc1OC	i	0.5%	-0.5	21.3%	nt	-4.3
CCC1Nc2ncnc(N3CCOCC3)c2N(Cc2ccc(C)cc2)C1=O (stereo unspecified)	i	6.2%	6.0	-4.3%	7.6%	-2.5
CC(CN1CCCCC1)OC(=O)c1cccc(F)c1 (stereo unspecified)	i	-5.8%	-24.0	-8.3%	15.0%	-50.8*
CN(Cc1ccccc1)c1ccc(-c2nc(-c3ccccn3)no2)cc1[N+](=O)[O-]	?	-3.9%	34.1*	-16.2%	-17.8%	nt
CC(=O)/C=C/c1ccc2c(c1)S(=O)(=O)N(C1CCCC1)[C@H]2CC(C)=O	nt	7.08µM*	nt	10µM*	nt	nt
COc1ccccc1N1CCN(C(=O)c2ccc(CN3CCc4ccccc4C3)cc2)CC1	i	-4.3%	-4.9	-28.0%	-5.7%	-67.3*
CCc1nnc2c(Nc3cc(OC)c(Cl)cc3OC)nc3ccccc3n12	i	41.2%	9.6	-0.8%	12.6%	nt
O=C(OCc1ccccc1F)c1ccc(-c2nnn(Cc3ccccc3)n2)cc1	i	-0.1%	-10.9	-18.9%	2.3%	nt
SMILES	ATXN viability	TGFb SMAD3 inh	DRD3 agonist	HepG2 viability	ATXN2 expr inh	DRD3 antagonist
CCOc1ccc(CCNC(=O)CCCc2nnc3n(CC)c(=O)c4sccc4n23)cc1OCC	i	?	-8.7	-11.8%	-12.3%	nt
COc1ccccc1/C=C/CN1CCCC(CO)(CCc2ccccc2)C1 (stereo unspecified)	i	-23.0%	-23.3	-38.5%	-19.5%	-95.6*
O=C1Nc2ccccc2C1=Nc1cccc([N+](=O)[O-])c1	i	15.0%	-1.3	15.0%	nt	-3.4
CCn1c(=N)c(C(=O)NCC2CCCO2)cc2c(=O)n3cc(C)ccc3nc21 (stereo unspecified)	nt	4.4%	-6.4	-5.1%	8.2%	nt
Cc1ccc(CNC(=O)CCCN2C(=O)COc3ccc(C)cc32)cc1	i	-1.6%	1.8	-10.2%	11.4%	nt
COc1ccc(C(=O)NC(c2ccccc2Cl)c2cc(Cl)c3cccnc3c2O)cc1 (stereo unspecified)	nt	10µM*	23.4	11.2µM*	nt	nt
O=[N+]([O-])c1cccc(-c2ccc(/C=N/Nc3nc(N4CCCCC4)nc(N4CCCCC4)n3)o2)c1	i	4.6%	51.6*	-39.7%	?	107.9
O=C(CSC1=Nc2ccccc2C2CC=NN12)Nc1ccc2c(c1)OCO2 (stereo unspecified)	?	?	-16.0	-54.7%	5.7%[11.3 µM]	-50.2*
Cc1ccc(N(C)S(=O)(=O)c2cccc(C(=O)NCC(c3ccco3)N3CCCC3)c2)cc1 (stereo unspecified)	i	-14.6%	-20.8	-24.6%	-11.9%	-69.1*
CCCCCCCCCCCCCCCC[n+]1cccc2ccccc21	17.8µM*	6.31µM*	1.5	11.2µM*	?	3.1
O=C1/C(=C/c2cccnc2)CCc2c1[nH]c1ccccc21	i	-1.3%	-1.4	-0.3%	9.0%	10.3
COc1ccc(Cl)cc1NC(=O)c1cc2ccc3ccc(C)[nH]c3c2n1	i	?	5.1	-26.7%	0.0%	nt
O=C(c1ccc(CN2CCc3ccccc3C2)cc1)N1CCCCC1	i	13.4%	-19.9	-4.6%	4.8%	-72.9*
COc1ccnc(CSC(N)=Nc2cccc(C(F)(F)F)c2)c1	i	?	-23.3	-68.8%	?	-50.8*
Cc1ccnc(NC(c2cccnc2)c2ccc3cccnc3c2O)c1 (stereo unspecified)	?	?	-3.4	-34.3%	?	?
COc1ccc(C(CNC(=O)Cc2c(F)cccc2Cl)N2CCCCC2)cc1 (stereo unspecified)	i	8.3%	-14.6	-0.3%	4.8%	-111.1*
Cc1cc(-c2ccc(C)c(S(=O)(=O)NCCCN3CCN(c4ccccc4F)CC3)c2)on1	?	?	3.7	-43.7%	nt	-68.5*

From PubChem BioAssay
